Laboratory results reported in publication PMC4336329 (PLoS ONE, 2015).
Screen size: about 310,000 compounds; about 14,000 (4.5%) showed an effect of 50% or more. Effects have a minus sign here. The sample as a whole holds a higher share of strong results than the screen did.

What follows are molecules tested against human ether-à-go-go-related gene (hERG) potassium channel (human, UniProt Q12809) (assay: primary screen, population patch clamp on CHO cells stably expressing hERG; higher = less effect of the substance).
human ether-à-go-go-related gene (hERG) potassium channel, sequence (Q12809 whole entry, looked up): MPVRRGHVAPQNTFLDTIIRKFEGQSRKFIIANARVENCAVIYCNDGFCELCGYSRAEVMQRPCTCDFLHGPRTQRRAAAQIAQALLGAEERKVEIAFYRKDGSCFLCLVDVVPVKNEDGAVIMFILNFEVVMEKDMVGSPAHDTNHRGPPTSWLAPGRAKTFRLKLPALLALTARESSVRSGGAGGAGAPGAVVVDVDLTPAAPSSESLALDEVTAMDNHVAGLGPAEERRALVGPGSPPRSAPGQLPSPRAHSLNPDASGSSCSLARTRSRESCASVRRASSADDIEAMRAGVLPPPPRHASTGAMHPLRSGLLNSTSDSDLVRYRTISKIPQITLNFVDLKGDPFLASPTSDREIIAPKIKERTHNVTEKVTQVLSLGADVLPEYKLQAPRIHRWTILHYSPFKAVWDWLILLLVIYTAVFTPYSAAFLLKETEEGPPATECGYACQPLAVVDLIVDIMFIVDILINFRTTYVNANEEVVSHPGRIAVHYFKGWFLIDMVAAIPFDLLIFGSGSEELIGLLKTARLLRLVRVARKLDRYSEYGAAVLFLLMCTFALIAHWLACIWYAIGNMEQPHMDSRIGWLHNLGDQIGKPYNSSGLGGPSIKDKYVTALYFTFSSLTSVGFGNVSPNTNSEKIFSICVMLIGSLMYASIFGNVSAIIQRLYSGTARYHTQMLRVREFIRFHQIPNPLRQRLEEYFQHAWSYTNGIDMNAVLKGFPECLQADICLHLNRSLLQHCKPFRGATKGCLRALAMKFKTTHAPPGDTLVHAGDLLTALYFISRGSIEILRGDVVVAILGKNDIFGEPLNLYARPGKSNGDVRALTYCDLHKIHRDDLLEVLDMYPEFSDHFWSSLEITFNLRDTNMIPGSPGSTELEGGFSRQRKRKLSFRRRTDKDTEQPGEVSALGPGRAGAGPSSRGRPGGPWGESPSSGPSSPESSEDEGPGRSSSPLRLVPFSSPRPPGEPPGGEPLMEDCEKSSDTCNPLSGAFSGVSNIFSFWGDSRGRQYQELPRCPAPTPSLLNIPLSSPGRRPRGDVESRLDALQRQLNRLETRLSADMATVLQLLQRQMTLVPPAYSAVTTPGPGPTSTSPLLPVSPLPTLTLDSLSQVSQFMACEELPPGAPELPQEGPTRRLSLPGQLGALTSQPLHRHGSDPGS
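Also: peak tail current of the secondary pulse compared with the same well before compound.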

SMILES	hERG current change (%, negative = inhibition) at 10uM [%]
O=C(NCCCN1CCOCC1)/C(=C/c1cccnc1)NC(=O)c1ccccc1	-25
O=C(NCc1ccc(F)cc1)c1cccnc1	9.37
COc1ccc(C(=O)N/N=C/c2sc(=O)n(Cc3cccc(C(=O)O)c3)c2Cl)cc1	-1.9
O=C(Nc1ccccc1C(=O)N1CCCCC1)c1cc(F)c(F)cc1Cl	1.47
Cc1cccc(-n2c(SCC(=O)NCc3ccco3)nnc2-c2ccco2)c1	-75.7
CCCc1c(C(=O)N/N=C/c2ccccc2C(F)(F)F)nnn1-c1nonc1N	11.8
O=[N+]([O-])c1ccc(-c2nn(-c3ccccc3)cc2/C=N/n2c(-c3ccncc3)n[nH]c2=S)cc1	19.4
CCc1sc(C(=O)NCc2ccccc2)cc1C	-9.06
CCc1ccc(CNC(=O)c2ccc(OC)c(OC3CCN(C(C)C)CC3)c2)nc1	-7.31
CC(C)(C)c1ccc(OCCCNC2CCCC2)cc1.O=C(O)C(=O)O	-54.5
Cc1ccc(NC(=O)CSc2nnc(CNC(=O)c3c(F)cccc3Cl)o2)cc1	3.28
CCCN(CCC)C1Sc2ccc(C(=O)OC)cc2NC1=O (centres unmarked)	-9.31
C/C=C/c1ccc(OCCn2nnc3ccccc32)c(OC)c1	-2.9
CSc1ncc(F)c(N(CCO)CCO)n1	10.5
O=C(CN1CCN(C(=O)C2COc3ccccc3O2)CC1)Nc1ccc(F)cc1 (centres unmarked)	-75.7
O=C(NC(=S)NCCN1CCOCC1)c1ccc(F)cc1	-4.01
CC1CN(C(c2cccs2)c2sc3ncnn3c2O)CC(C)O1 (centres unmarked)	19.5
CCOc1ncccc1C(=O)N(CC)CC(=O)NCc1ccc(Cl)cc1	1.69
COC(=O)c1c(N2C(=O)[C@H]3[C@@H](C2=O)[C@]2(C(=O)Nc4c2ccc(C)c4C)N2CCC[C@@H]32)sc(C)c1C	15.4
COc1ccc(C)cc1NC(=O)CNc1ccccc1CN(C)C1CCCCC1	-19.6

SMILES	hERG current change (%, negative = inhibition) at 10uM [%]
CN(Cc1cnccn1)Cc1cn(Cc2ccccc2)nc1-c1ccc2c(c1)OCO2	-23
Cc1ccc(C(C)C)c(Oc2nnnn2-c2ccccc2)c1	14.2
O=C(CN1C(=O)NC2(CCCC2)C1=O)OCc1cc(=O)n2cc(Br)ccc2n1	0.0178
CCOC(=O)C1=C(C)N=c2s/c(=C\c3cccc(OCC(=O)O)c3)c(=O)n2C1c1ccccc1OC (centres unmarked)	28.7
COc1ccc(CC2(CO)CCN(S(=O)(=O)c3cccc4cccnc34)CC2)cc1	-5.13
COCCCNC(=O)CSC1=Nc2ccccc2C2=NC(c3ccccc3)C(=O)N12 (centres unmarked)	-22.2
Cc1nc2ccc(NC(=O)N3CCC(c4ccccc4)C3)cc2nc1C (centres unmarked)	-11.4
O=[N+]([O-])c1ccc(-c2ccc(S(=O)(=O)N3CCOCC3)cc2)cc1	-29.8
O=C(NCCNC1CCN(Cc2ccccc2)CC1)c1cccs1	-15.2
CCn1c(CCNC(=O)c2cccs2)nnc1SCC(=O)Nc1ccc(Cl)cc1	-49.7
O=S(=O)(Cc1cccc(F)c1)c1c[nH]c2ccccc12	8.65
O=C(NCc1nc2ccccc2[nH]1)C1=C[C@@H](c2ccc(Br)cc2)C[C@@H](OCCCCO)O1	-65.9
Cc1ccc2nc(N(CCN(C)C)C(=O)/C=C/c3cccs3)sc2c1.Cl	-40.3
CCN(c1ccccc1)S(=O)(=O)c1ccc(C(=O)N(CCCN(C)C)c2nc3c(C)cccc3s2)cc1.Cl	-34.7
CC(C)(C)c1ccc(-c2noc(CCC(N)=O)n2)cc1	-11
O=S(=O)(NCC1CCCO1)c1cccc(S(=O)(=O)N2CCCC2)c1 (centres unmarked)	-14
COCCCn1cnc2c(c1=O)c1nc3ccccc3nc1n2-c1ccccc1	-56.6
COc1ccc(CCNC(=O)c2cc([N+](=O)[O-])ccc2N2CCOCC2)cc1	-33
Cn1c(/C=C/c2ccccc2[N+](=O)[O-])nc2ccccc2c1=O	5
O=C(CN1CCN(C(=O)c2cccs2)CC1)Nc1ccc(Br)cc1	-71.8

SMILES	hERG current change (%, negative = inhibition) at 10uM [%]
CCSc1ccccc1C(=O)N1CCN(c2ccc([N+](=O)[O-])cc2)CC1	-79.4
OCCOCCn1c(C(CO)Nc2nc(-c3ccccc3Br)cs2)nc2ccccc21 (centres unmarked)	-72
O=C(c1ccc(F)c(F)c1)N1CCC2(CC1)NCCc1[nH]cnc12	10.3
COc1ccc(C(=O)Nc2ccc(Cl)cc2C(=O)NCc2ccco2)cc1	-0.702
COc1ccccc1/C=C/C(=O)NCC(=O)N/N=C/c1ccccc1[N+](=O)[O-]	-36.9
CCOC(=O)Nc1ccc2c(c1)N(C(=O)CCN(CC)CC)c1ccccc1CC2	-50.3
Cc1ccc(N(CC(=O)Nc2ccc(F)cc2)S(=O)(=O)N2CCCC2)cc1	-27.1
CN1CCCC(OC(=O)c2cc(Cl)cc(Cl)c2)C1.Cl (centres unmarked)	-43.4
OC1(c2cccc(C(F)(F)F)c2)CCN(Cc2nnnn2Cc2ccccc2)CC1	10.4
CCOC(=O)C1(Cc2cccc(OC)c2)CCN(CC2CC=CCC2)CC1 (centres unmarked)	-71.7
COc1ccc(N2CCN(C(=O)COC(=O)CCOc3ccccc3C)CC2)cc1	-62.5
Cc1ccc(S(=O)(=O)N2CCCC2CNC(=O)C(=O)NC2CCCC2)cc1 (centres unmarked)	-40.3
CCCCCC(=O)N1CC2(CC(c3cccc(NC(=O)CC(c4ccccc4)c4ccccc4)c3)=NO2)C[C@@H]1C(N)=O (some centres unmarked)	11.4
O=C1CC(N2CCN(Cc3ccc(Cl)cc3)CC2)C(=O)N1CCc1ccccc1 (centres unmarked)	-37.4
O=C(NCc1ccc2c(c1)OCO2)C1CCCN1C(=O)Nc1ccc(Cl)cc1 (centres unmarked)	-17.4
COc1ccc(/C=N/Nc2ccc(C(F)(F)F)cc2[N+](=O)[O-])cc1	5.35
Cc1c(N2C(=O)/C(=C\c3ccccc3O)SC2=S)c(=O)n(-c2ccccc2)n1C	30.5
Cc1ccc(S(=O)(=O)NC(CC(C)C)C(=O)N2CCN(C/C=C/c3ccccc3)CC2)cc1 (centres unmarked)	-21.3
Cc1cc(C(=O)N2CCN(c3ncccn3)CC2)cs1	-15.6
